Compounds with a hit are over-represented: about 0.69% of the library has one in this group of screens.
E coli growth-1: E. coli growth inhibition; Escherichia coli growth, OD600, 23 h; stronger effect = lower value; OD600 absorbance (no concentration beside the values); AID 1053175; 330,000 compounds, 0.21% hits;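 active means OD600 absorbance below the run mean of sample wells minus 3.6 SD, in any replicate, cut at about 0.56 in these data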
PfHsp90 set2: inhibits growth of yeast expressing Plasmodium falciparum Hsp90; S. cerevisiae expressing PfHsp90, BacTiter-Glo ATP, 48 h; yeast lacking PDR1 and PDR3 efflux regulators; 310,000 compounds, 0.32% hits; AID 504621; inhibition, % at 9.4 µM;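 active means every replicate shows inhibition above about 80%, whatever the replicate mean, limit read from the data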
Tat transport: E. coli Tat transport inhibition; E. coli MC4100 TorA-mCherry Tat export, fluorescence; inhibition, % at 10 µM; 340,000 compounds, 0.036% hits; AID 488895;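 active means mean replicate inhibition at least 50% and at least half of replicates individually reaching 50%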;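 further: exported cargo escapes ClpAP degradation while cytoplasmic cargo is degraded and loses fluorescence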
AddAB inh: less growth of phage-infected E. coli with AddAB. E. coli expressing H. pylori AddAB, absorbance growth. inhibition, % at 11.9 µM. 330,000 compounds, 0.29% hits; in the data active means inhibition above about 12%
E coli growth-2: bacterial growth inhibition, counter-screen for AddAB inhibitors | inhibition, % at 11.9 µM | E. coli V3065 growth, OD600 absorbance, 18 h | 330,000 compounds, 0.27% hits;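 active means inhibition above the campaign's mean inhibition across all tested compounds plus 3 SD, cut at about 9.9% in these data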;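 further: uninfected addAB+ strain grown without phage in ampicillin broth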
phage Ecoli inh: E. coli growth loss with phage present. growth absorbance. inhibition, % at 11.9 µM. 360,000 compounds, 0.26% hits. AID 651602; in the data active means inhibition above about 11%
AddAB conf: confirmation screen: growth loss of phage-infected E. coli expressing H. pylori AddAB; E. coli V3065 expressing H. pylori AddAB, T4 phage, OD; T4 phage with gene 2 nonsense mutations; shares compounds with AddAB inh; inhibition, % at 11.9 µM; 880 compounds, 64% hits;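 active means mean inhibition above a set limit taken from the earlier primary screen, cut at about 13% in these data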;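 further: higher means less bacterial growth since AddAB block lets phage replicate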
RecBCD counter: AddAB counter-screen: growth loss of RecBCD+ E. coli infected with mutant T4 phage; shares compounds with AddAB inh; E. coli V66 + mutant T4 phage, OD growth; inhibition, % at 11.9 µM; 880 compounds, 73% hits;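 active means mean inhibition above the mean of solvent-only control wells plus 3 SD, cut at about 4% in these data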;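 further: optical density read after an 18 h incubation at 37 °C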
bact viab count: reduces bacterial viability, AddAB inhibitor counter-screen. shares compounds with AddAB inh. absorbance (AddAB counterscreen). inhibition, % at 11.9 µM. 880 compounds, 35% hits. AID 488956; in the data active means inhibition above about 25%
RecBCD conf: growth loss of phage-infected V66 E. coli, RecBCD confirmation screen | shares compounds with phage Ecoli inh | E. coli V66 + T4 2- phage, growth OD | inhibition, % at 11.9 µM | 890 compounds, 45% hits | AID 651982;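 active means mean inhibition over triplicates exceeding the hit threshold derived in the original primary screen, cut at about 11% in these data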
Ecoli viability: bacterial viability inhibition counter-screen for RecBCD | shares compounds with phage Ecoli inh | E. coli viability, absorbance (OD) growth | inhibition, % at 11.9 µM | 890 compounds, 29% hits; in the data active means inhibition above about 20%;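 further: E. coli strain V66 grown with compound alone and no phage infection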
AddAB phage OD: growth loss of phage-infected AddAB E. coli, RecBCD counter-screen; 890 compounds, 45% hits; shares compounds with phage Ecoli inh; E. coli expressing H. pylori AddAB + T4 phage, OD growth; gene 2 mutant T4, recBCD-deleted host; inhibition, % at 11.9 µM;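 active means mean inhibition above the solvent-only control wells' mean plus 3 SD, cut at about 22% in these data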;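 further: higher means less bacterial growth from phage killing when AddAB is blocked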
Each line names hits and unclear results; the compound was inactive in the other large screens (follow-up assays come after a bar, where shown).

COC1C=CC23c4cc5c(cc4CO[C@]2(O)CN(C)C3C1)OCO5 (stereo partly drawn)	none (no result: PfHsp90 set2, Tat transport, AddAB inh, E coli growth-2, phage Ecoli inh)
CCC(C)NC(=O)CCC(=O)OC1O[C@H]2OC3(C)CC[C@H]4[C@H](C)CCC(C1C)C24OO3 (stereo partly drawn)	E coli growth-1 0.499 (no result: AddAB inh, E coli growth-2)
CC(=Cc1ccccc1)CC1=C(C)C2(CC2)[C@@]2(C)OC(=O)OC2C1=CCO (stereo partly drawn)	none (no result: PfHsp90 set2, Tat transport, AddAB inh, E coli growth-2, phage Ecoli inh)
COC(=O)C1=C(c2cc3ccccc3o2)CC2CCC1N2C(=O)N1CCCC1 (stereo not drawn)	none (no result: PfHsp90 set2, Tat transport, AddAB inh, E coli growth-2, phage Ecoli inh)
O=C1NC(=O)N(Cc2ccc(F)cc2)C(=O)/C1=C\c1ccc([N+](=O)[O-])s1	PfHsp90 set2 101.2 (no result: E coli growth-1)
CCCCCCn1c(O)c(C=NCCCn2ccnc2)c(=O)[nH]c1=O	none
COc1ccc(CN2C(=O)NC(=O)/C(=C/c3ccc([N+](=O)[O-])s3)C2=O)cc1	PfHsp90 set2 101.1 (no result: E coli growth-1)
COC(=O)C1=C(c2ccc(F)cc2OCc2ccccc2)CC2CCC1N2C(=O)NCc1ccccc1C(F)(F)F (stereo not drawn)	none (no result: PfHsp90 set2, Tat transport, AddAB inh, E coli growth-2, phage Ecoli inh)
O=C(c1ccc(N2CCCCC2)c([N+](=O)[O-])c1)N1CCC2(CC1)OCCO2	E coli growth-1 0.524
COC(=O)C1=C(c2ccccc2)CC2CCC1N2C(=O)N1CCCC1 (stereo not drawn)	none (no result: PfHsp90 set2, Tat transport, AddAB inh, E coli growth-2, phage Ecoli inh)
COc1ccc(N2C(=O)NC(=O)/C(=C\c3ccc([N+](=O)[O-])s3)C2=O)cc1	E coli growth-1 0.474
COC(=O)C1=C(c2cccc(OCc3ccccc3)c2)CC2CCC1N2C(=O)NCCCc1ccccc1 (stereo not drawn)	none (no result: PfHsp90 set2, Tat transport, AddAB inh, E coli growth-2, phage Ecoli inh)
CC(C)(C)C(O)C(Oc1ccc(Cl)cc1)n1cncn1 (stereo not drawn)	PfHsp90 set2 101.8
COC(=O)C1=C(c2ccc(Cl)c(C(F)(F)F)c2)CC2CCC1N2C(=O)N1CCOCC1 (stereo not drawn)	none (no result: PfHsp90 set2, Tat transport, AddAB inh, E coli growth-2, phage Ecoli inh)
CC1(C)NC(=O)C2CCCN21 (stereo not drawn)	none (no result: PfHsp90 set2, Tat transport, AddAB inh, E coli growth-2, phage Ecoli inh)
COc1ccc(N2C(=O)NC(=O)/C(=C/c3ccc([N+](=O)[O-])s3)C2=O)cc1	none (no result: PfHsp90 set2, Tat transport)
Oc1c(Cl)c(Cl)c(Cl)c(Cl)c1Cl	AddAB inh 13.2, E coli growth-2 11.3, phage Ecoli inh 12.0 | AddAB conf inactive | RecBCD counter 16.6 | bact viab count inactive
CCN1/C(=C\C=C\C2=[N+](CC)c3ccccc3C2(C)C)C(C)(C)c2ccccc21	E coli growth-1 0.525, AddAB inh 35.4, E coli growth-2 30.5 (no result: phage Ecoli inh) | AddAB conf 51.0 | RecBCD counter 23.4 | bact viab count 45.6
Cc1ccc(-c2nc(N3CCOCC3)s[n+]2-c2ccccc2)cc1	E coli growth-1 0.509
COC(=O)C1=C(c2cccc(C#N)c2)CC2CCC1N2C(=O)N1CCOCC1 (stereo not drawn)	none (no result: PfHsp90 set2, Tat transport, AddAB inh, E coli growth-2, phage Ecoli inh)
COC(=O)C1=C(c2cc3ccccc3o2)CC2CCC1N2C(=O)NC1CCCCC1 (stereo not drawn)	none (no result: PfHsp90 set2, Tat transport, AddAB inh, E coli growth-2, phage Ecoli inh)
C[C@@H]1CC[C@H]2[C@@H](C)C(=O)O[C@@H]3O[C@@]4(C)CC[C@@H]1[C@]32OO4	E coli growth-1 0.446
Cc1nn(Cc2ccccc2)c(C)c1C(=O)NCc1ccccc1	Tat transport 54.6
COc1cc(CNCCc2ccc3c(c2)OCO3)ccc1O	none
CN(C)c1ccc(C=Cc2cc[n+](C)c3ccccc23)cc1	E coli growth-1 0.388 (no result: PfHsp90 set2, Tat transport, AddAB inh, E coli growth-2, phage Ecoli inh)
CCCCCCCCC(=O)NCc1ccc(O)c(OC)c1	AddAB inh 98.3, E coli growth-2 99.8 | AddAB conf inactive | RecBCD counter inactive | bact viab count inactive
CCC(C)C(NC(=O)CCCNC(=O)CCC(=O)OC1O[C@H]2OC3(C)CC[C@H]4[C@H](C)CCC(C1C)C24OO3)C(=O)O (stereo partly drawn)	none (no result: E coli growth-1)
CC[C@H](C)/C=C(C)/C=C/C1=CC2=C(Cl)C(=O)[C@](C)(OC(C)=O)C(=O)C2=CO1	PfHsp90 set2 105.1 (no result: phage Ecoli inh)
CN(C)c1ccc(/C=C/c2cc[n+](C)c3ccccc23)cc1	none (no result: E coli growth-1, AddAB inh, E coli growth-2)
Cc1cc(O)c2c(c1)C(=O)C13C(=C2O)C(=O)[C@H]2[C@@H](O)[C@@H]1[C@H]1[C@H](O)[C@@H]3C(=O)C3=C(O)c4c(O)cc(C)cc4C(=O)C312 (stereo partly drawn)	E coli growth-1 0.067, Tat transport 129.7, AddAB inh 60.1, E coli growth-2 76.4 (no result: phage Ecoli inh) | AddAB conf 36.1 | RecBCD counter 31.8 | bact viab count 42.6
COC(=O)C1=C(c2ccc(Cl)c(C(F)(F)F)c2)CC2CCC1N2C(=O)NCc1ccco1 (stereo not drawn)	none (no result: PfHsp90 set2, Tat transport, AddAB inh, E coli growth-2, phage Ecoli inh)
COC12C(COC(N)=O)C3=C(C(=O)C(C)=C(N)C3=O)N1CC1C2N1C (stereo not drawn)	E coli growth-1 0.0535, Tat transport 80.4, AddAB inh 94.2, E coli growth-2 98.7, phage Ecoli inh 81.7 | AddAB conf 97.5 | RecBCD counter 89.0 | bact viab count 98.7 | RecBCD conf 94.1 | Ecoli viability 94.2 | AddAB phage OD 96.3
COC(=O)C1=C(c2ccccc2OCc2ccccc2)CC2CCC1N2C(=O)NCCOc1ccc(OC)cc1 (stereo not drawn)	none (no result: PfHsp90 set2, Tat transport, AddAB inh, E coli growth-2, phage Ecoli inh)
C[C@@H]1O[C@@H](O[C@H]2C[C@@H](O)[C@]3(CO)[C@H]4[C@H](O)C[C@]5(C)[C@@H](C6COC(=O)C6)CC[C@]5(O)[C@@H]4CC[C@]3(O)C2)[C@H](O)[C@H](O)[C@H]1O (stereo partly drawn)	AddAB inh 98.3, E coli growth-2 95.7 (no result: E coli growth-1) | AddAB conf inactive | RecBCD counter inactive | bact viab count inactive
Cc1cccc(N=C2c3cc([N+](=O)[O-])ccc3-c3c2cc([N+](=O)[O-])cc3[N+](=O)[O-])c1	PfHsp90 set2 107.3 (no result: AddAB inh, E coli growth-2)
CCCCCCC(Cl)(Cn1ccnc1)c1ccccc1 (stereo not drawn)	PfHsp90 set2 101.4

Assay outcomes: PubChem, several laboratories
